Data: PubChem BioAssay AID1159580 (chemical genetic matrix, 2015)
The campaign covered roughly 5,500 compounds. About 2,000 (36%) were called active. About 18% were inconclusive and are not listed. Cut-off read from the data, not from the text of the source: active = normalized growth mostly below about 0.91 (no sharp cut-off); inconclusive = no clear call, values can overlap the other calls; inactive = mostly above about 0.92. The list shows a part of the results.

Assay: chemical genetic growth profiling, strain panel (AID 1159580);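 note: tested at 20 µM; growth read once vehicle control cultures reached saturation at 30 °C; 1 = growth at the plate median or of vehicle wells; lower values mean less growth of the strain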
Conditions: growth OD

Measured: normalized growth

CC(=O)OC1CC(OC(C)=O)C2(C)C(CC(OC(C)=O)C3(C)C2CCC2(C)C(c4ccoc4)OC(=O)C4OC423)C1(C)C (stereo unspecified)
inactive: S. cerevisiae deletion strains, locus YAL013W, strain DEP1, stronger effect = lower value 0.995 | S. cerevisiae deletion strains, locus YBR021W, strain FUR4, stronger effect = lower value 0.986 | S. cerevisiae deletion strains, locus YBR229C, strain ROT2, stronger effect = lower value 0.984 | S. cerevisiae deletion strains, locus YCL029C, strain bik1, stronger effect = lower value 0.984 | S. cerevisiae deletion strains, locus YDL035C, strain GPR1, stronger effect = lower value 0.97 | S. cerevisiae deletion strains, locus YDL074C, strain BRE1, stronger effect = lower value 1.03 | S. cerevisiae deletion strains, locus YDL101C, strain DUN1, stronger effect = lower value 0.978 | S. cerevisiae deletion strains, locus YDL134C, strain PPH21, stronger effect = lower value 1 | S. cerevisiae deletion strains, locus YDL185W, strain tfp1, stronger effect = lower value 0.986 | S. cerevisiae deletion strains, locus YDL192W, strain arf1, stronger effect = lower value 0.99 | S. cerevisiae deletion strains, locus YDR101C, strain arx1, stronger effect = lower value 0.981 | S. cerevisiae deletion strains, locus YDR150W, strain NUM1, stronger effect = lower value 1 | S. cerevisiae deletion strains, locus YDR162C, strain NBP2, stronger effect = lower value 1.01 | S. cerevisiae deletion strains, locus YDR318W, strain mcm21, stronger effect = lower value 0.986 | S. cerevisiae deletion strains, locus YDR388W, stronger effect = lower value 0.988 | S. cerevisiae deletion strains, locus YDR502C, strain sam2, stronger effect = lower value 1 | S. cerevisiae deletion strains, locus YEL061C, strain CIN8, stronger effect = lower value 0.995 | S. cerevisiae deletion strains, locus YER110C, stronger effect = lower value 0.977 | S. cerevisiae deletion strains, locus YER155C, strain BEM2, stronger effect = lower value 0.976 | S. cerevisiae deletion strains, locus YER167W, strain BCK2, stronger effect = lower value 0.973 | S. cerevisiae deletion strains, locus YGL078C, strain dbp3, stronger effect = lower value 1 | S. cerevisiae deletion strains, locus YGL086W, strain mad1, stronger effect = lower value 0.99 | S. cerevisiae deletion strains, locus YGL248W, strain PDE1, stronger effect = lower value 1 | S. cerevisiae deletion strains, locus YGR078C, strain PAC10, stronger effect = lower value 1.04 | S. cerevisiae deletion strains, locus YGR135W, strain pre9, stronger effect = lower value 1.02 | S. cerevisiae deletion strains, locus YGR229C, strain SMI1, stronger effect = lower value 0.997 | S. cerevisiae deletion strains, locus YGR252W, strain gcn5, stronger effect = lower value 0.951 | S. cerevisiae deletion strains, locus YHR030C, strain SLT2, stronger effect = lower value 0.984 | S. cerevisiae deletion strains, locus YHR079C, strain IRE1 (second series), stronger effect = lower value 0.99 | S. cerevisiae deletion strains, locus YHR094C, strain hxt1, stronger effect = lower value 0.984 | S. cerevisiae deletion strains, locus YHR129C, strain ARP1, stronger effect = lower value 0.997 | S. cerevisiae deletion strains, locus YHR200W, strain rpn10, stronger effect = lower value 0.99 | S. cerevisiae deletion strains, locus YIL066C, strain RNR3, stronger effect = lower value 0.986 | S. cerevisiae deletion strains, locus YIL073C, strain SPO22, stronger effect = lower value 0.954 | S. cerevisiae deletion strains, locus YIL125W, strain kgd1, stronger effect = lower value 0.983 | S. cerevisiae deletion strains, locus YIR030C, strain dcg1, stronger effect = lower value 0.984 | S. cerevisiae deletion strains, locus YJL095W, strain BCK1, stronger effect = lower value 1.03 | S. cerevisiae deletion strains, locus YJL134W, strain LCB3, stronger effect = lower value 0.984 | S. cerevisiae deletion strains, locus YJL168C, strain set2, stronger effect = lower value 0.986 | S. cerevisiae deletion strains, locus YJL187C, strain SWE1 (second series), stronger effect = lower value 1.01 | S. cerevisiae deletion strains, locus YJR043C, strain POL32, stronger effect = lower value 0.98 | S. cerevisiae deletion strains, locus YJR075W, strain HOC1, stronger effect = lower value 1.01 | S. cerevisiae deletion strains, locus YKL009W, strain mrt4, stronger effect = lower value 0.971 | S. cerevisiae deletion strains, locus YKL068W, stronger effect = lower value 1 | S. cerevisiae deletion strains, locus YKL085W, strain MDH1 (second series), stronger effect = lower value 0.992 | S. cerevisiae deletion strains, locus YKL085W, strain MDH1, stronger effect = lower value 0.992 | S. cerevisiae deletion strains, locus YKL190W, strain CNB1, stronger effect = lower value 1 | S. cerevisiae deletion strains, locus YKR001C, strain vps1, stronger effect = lower value 1.01 | S. cerevisiae deletion strains, locus YLR039C, strain RIC1, stronger effect = lower value 0.929 | S. cerevisiae deletion strains, locus YLR058C, strain SHM2, stronger effect = lower value 0.984 | S. cerevisiae deletion strains, locus YLR102C, strain apc9, stronger effect = lower value 0.979 | S. cerevisiae deletion strains, locus YLR262C, strain YPT6, stronger effect = lower value 0.975 | S. cerevisiae deletion strains, locus YLR268W, strain sec22, stronger effect = lower value 1 | S. cerevisiae deletion strains, locus YLR330W, strain CHS5, stronger effect = lower value 0.989 | S. cerevisiae deletion strains, locus YLR342W, strain FKS1 (second series), stronger effect = lower value 0.941 | S. cerevisiae deletion strains, locus YLR371W, strain rom2, stronger effect = lower value 0.977 | S. cerevisiae deletion strains, locus YLR418C, strain cdc73, stronger effect = lower value 0.988 | S. cerevisiae deletion strains, locus YML016C, strain PPZ1, stronger effect = lower value 0.993 | S. cerevisiae deletion strains, locus YML032C, strain rad52, stronger effect = lower value 0.976 | S. cerevisiae deletion strains, locus YML124C, strain tub3, stronger effect = lower value 0.996 | S. cerevisiae deletion strains, locus YMR078C, strain ctf18, stronger effect = lower value 0.97 | S. cerevisiae deletion strains, locus YMR223W, strain ubp8, stronger effect = lower value 0.981 | S. cerevisiae deletion strains, locus YMR263W, strain SAP30, stronger effect = lower value 1.03 | S. cerevisiae deletion strains, locus YMR307W, strain GAS1, stronger effect = lower value 0.909 | S. cerevisiae deletion strains, locus YNL067W, strain RPL9B, stronger effect = lower value 1.03 | S. cerevisiae deletion strains, locus YNL128W, strain TEP1, stronger effect = lower value 0.995 | S. cerevisiae deletion strains, locus YNL153C, strain GIM3, stronger effect = lower value 1.04 | S. cerevisiae deletion strains, locus YNL233W, strain BNI4, stronger effect = lower value 0.999 | S. cerevisiae deletion strains, locus YNL250W, strain rad50, stronger effect = lower value 0.974 | S. cerevisiae deletion strains, locus YNL271C, strain bni1, stronger effect = lower value 0.988 | S. cerevisiae deletion strains, locus YNL298W, strain CLA4, stronger effect = lower value 0.985 | S. cerevisiae deletion strains, locus YNL307C, strain MCK1, stronger effect = lower value 0.965 | S. cerevisiae deletion strains, locus YNL322C, strain KRE1, stronger effect = lower value 0.986 | S. cerevisiae deletion strains, locus YNR052C, strain pop2, stronger effect = lower value 0.987 | S. cerevisiae deletion strains, locus YOL006C, strain TOP1, stronger effect = lower value 0.977 | S. cerevisiae deletion strains, locus YOL012C, strain htz1 1.14 | S. cerevisiae deletion strains, locus YOL147C, strain pex11, stronger effect = lower value 0.996 | S. cerevisiae deletion strains, locus YOR061W, strain CKA2, stronger effect = lower value 0.994 | S. cerevisiae deletion strains, locus YOR069W, strain VPS5, stronger effect = lower value 0.963 | S. cerevisiae deletion strains, locus YOR136W, strain idh2, stronger effect = lower value 0.981 | S. cerevisiae deletion strains, locus YOR144C, strain elg1, stronger effect = lower value 0.998 | S. cerevisiae deletion strains, locus YOR184W, strain ser1, stronger effect = lower value 0.959 | S. cerevisiae deletion strains, locus YOR316C, strain cot1, stronger effect = lower value 0.987 | S. cerevisiae deletion strains, locus YPL055C, strain LGE1, stronger effect = lower value 1.04 | S. cerevisiae deletion strains, locus YPL241C, strain CIN2, stronger effect = lower value 0.994 | S. cerevisiae deletion strains, locus YPR119W, strain clb2, stronger effect = lower value 0.992 | S. cerevisiae deletion strains, locus YPR141C, strain kar3, stronger effect = lower value 0.985 | S. cerevisiae deletion strains, locus YPR163C, strain tif3, stronger effect = lower value 0.992 | S. cerevisiae deletion strains, locus YPR167C, strain met16, stronger effect = lower value 0.992 | S. cerevisiae deletion strains, strain wtn01, stronger effect = lower value 0.996 | S. cerevisiae strains, strain wild type, stronger effect = lower value 0.983
